Twelve sequences from PMC5700166 can be followed below.

Positions count from the first letter of the chain named.

What all share (assay): protein-binding microarray (PBM); PBM: ~300 nM protein, 6 mM HEPES pH 7.8, 80 mM KCl, 0.5 mM EDTA, 0.5 mM EGTA, 6% glycerol, 35 ng/ul poly-dIdC, 1% milk, 1 h, room temperature; Ap Aiptasia and Nv Nematostella (sea anemones) / Co Capsaspora / Aq Amphimedon (sponge) / Dm Drosophila / Hu human; RHD is the Rel homology domain; high values mean tight binding
Settings in all cases: dsDNA, one strand shown

The target in one assay is T1, GST-Ap-NF-kB RHD (Exaiptasia pallida (Aiptasia), UniProt A0A913YAJ5 2-422).
T1 sequence: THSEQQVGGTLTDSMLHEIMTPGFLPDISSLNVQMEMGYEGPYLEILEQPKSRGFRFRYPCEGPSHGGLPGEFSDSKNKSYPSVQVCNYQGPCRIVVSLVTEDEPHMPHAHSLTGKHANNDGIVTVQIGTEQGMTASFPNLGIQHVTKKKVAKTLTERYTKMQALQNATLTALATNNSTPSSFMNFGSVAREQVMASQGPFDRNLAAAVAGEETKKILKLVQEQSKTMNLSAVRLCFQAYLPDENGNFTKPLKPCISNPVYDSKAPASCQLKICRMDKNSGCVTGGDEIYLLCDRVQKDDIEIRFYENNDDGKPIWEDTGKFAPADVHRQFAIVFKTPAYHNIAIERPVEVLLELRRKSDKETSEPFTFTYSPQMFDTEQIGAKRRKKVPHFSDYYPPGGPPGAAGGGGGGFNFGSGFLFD

Assay [1] addresses T2, GST-Nv-NF-kB (Cys allele) (Nematostella vectensis, UniProt E5G601 2-411).
T2 sequence: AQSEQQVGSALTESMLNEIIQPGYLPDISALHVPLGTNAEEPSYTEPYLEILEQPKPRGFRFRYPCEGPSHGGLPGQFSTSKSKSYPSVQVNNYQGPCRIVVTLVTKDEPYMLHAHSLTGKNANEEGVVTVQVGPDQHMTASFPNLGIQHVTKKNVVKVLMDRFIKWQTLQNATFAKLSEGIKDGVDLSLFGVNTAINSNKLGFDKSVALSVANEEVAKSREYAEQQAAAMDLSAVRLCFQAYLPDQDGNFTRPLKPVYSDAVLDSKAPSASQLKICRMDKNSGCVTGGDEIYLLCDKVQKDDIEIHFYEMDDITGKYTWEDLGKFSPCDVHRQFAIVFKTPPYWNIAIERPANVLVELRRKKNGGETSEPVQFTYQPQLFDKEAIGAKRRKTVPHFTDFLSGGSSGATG

The target in assay [2] is T3, GST-Nv-NF-kB (Ser allele) (Nematostella vectensis, UniProt A7UNT2 2-411).
T3 sequence: T2 sequence with Q21R, C66S, S207N, E215Q, V217A, E225K, A268E, D399E

The next assay addresses T4, GST-Co-NF-kB (Capsaspora owczarzaki, UniProt F1ARL5 200-546).
T4 sequence: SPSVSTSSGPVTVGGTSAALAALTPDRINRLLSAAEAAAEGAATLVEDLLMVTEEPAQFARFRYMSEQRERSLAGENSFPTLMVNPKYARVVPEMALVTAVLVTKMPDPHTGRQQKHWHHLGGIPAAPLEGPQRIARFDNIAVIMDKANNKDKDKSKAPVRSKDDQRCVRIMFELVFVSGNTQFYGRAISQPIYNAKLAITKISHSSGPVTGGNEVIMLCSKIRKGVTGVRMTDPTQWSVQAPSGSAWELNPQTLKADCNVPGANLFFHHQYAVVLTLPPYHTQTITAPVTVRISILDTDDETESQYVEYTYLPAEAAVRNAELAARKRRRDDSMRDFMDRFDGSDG

A further assay deals with T5, GST-Dm-Relish (Drosophila melanogaster, UniProt Q94527 99-473).
T5 sequence: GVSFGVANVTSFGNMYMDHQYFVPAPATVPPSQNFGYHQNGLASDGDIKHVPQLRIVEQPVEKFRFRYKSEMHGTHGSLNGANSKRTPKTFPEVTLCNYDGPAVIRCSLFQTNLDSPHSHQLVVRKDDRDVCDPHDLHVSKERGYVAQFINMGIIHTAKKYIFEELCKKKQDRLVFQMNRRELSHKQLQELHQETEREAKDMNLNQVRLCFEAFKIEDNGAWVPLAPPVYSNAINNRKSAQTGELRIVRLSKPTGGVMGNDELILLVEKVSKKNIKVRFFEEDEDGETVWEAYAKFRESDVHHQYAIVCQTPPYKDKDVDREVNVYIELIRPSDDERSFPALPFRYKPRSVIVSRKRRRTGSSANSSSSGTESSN

A further assay addresses T6, GST-Aq-NF-kB (Amphimedon queenslandica, UniProt A9Y5G7 2-389).
T6 sequence: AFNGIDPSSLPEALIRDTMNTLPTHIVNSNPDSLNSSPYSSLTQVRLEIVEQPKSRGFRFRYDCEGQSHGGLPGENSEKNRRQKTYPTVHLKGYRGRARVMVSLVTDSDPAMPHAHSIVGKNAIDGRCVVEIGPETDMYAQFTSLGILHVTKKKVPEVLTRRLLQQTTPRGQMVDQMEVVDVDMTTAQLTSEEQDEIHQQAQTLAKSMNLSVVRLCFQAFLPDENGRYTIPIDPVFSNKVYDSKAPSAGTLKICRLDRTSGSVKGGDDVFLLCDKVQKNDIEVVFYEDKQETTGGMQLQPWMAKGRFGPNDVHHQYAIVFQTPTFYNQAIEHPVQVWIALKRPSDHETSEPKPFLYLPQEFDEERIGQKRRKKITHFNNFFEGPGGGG

A further assay addresses GST-Hu-p50 (Homo sapiens, UniProt P19838 7-356).

GST-Hu-p50, sequence (P19838 7-356): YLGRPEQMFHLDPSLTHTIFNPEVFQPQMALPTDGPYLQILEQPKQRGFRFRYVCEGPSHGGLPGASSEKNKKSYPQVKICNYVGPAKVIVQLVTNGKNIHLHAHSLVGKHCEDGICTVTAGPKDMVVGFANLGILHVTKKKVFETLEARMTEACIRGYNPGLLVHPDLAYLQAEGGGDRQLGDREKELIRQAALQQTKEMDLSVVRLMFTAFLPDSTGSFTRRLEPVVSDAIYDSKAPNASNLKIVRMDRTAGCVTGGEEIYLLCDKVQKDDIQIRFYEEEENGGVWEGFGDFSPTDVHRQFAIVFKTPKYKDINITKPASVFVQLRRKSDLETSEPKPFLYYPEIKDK

On to “CCGATTAACATCAGGGGGCTTTATGATGTTAATCGGGTCTTGATTCGCTTGACGCTGCTG”, for which the binding signal amounted to 5.16 z-score in the assay with GST-Ap-NF-kB RHD; 5.53 z-score in assay [1]; 4.34 z-score in assay [2]; 1.85 z-score with GST-Co-NF-kB; 6.23 z-score in the assay with GST-Dm-Relish; 5.44 z-score with GST-Aq-NF-kB. This sequence showed a binding signal with GST-Hu-p50 of 5.71 z-score.
With “CCGATTAACATCAGATAATTCCCTGATGTTAATCGGGTCTTGATTCGCTTGACGCTGCTG”, the binding signal is 5.7 z-score with GST-Ap-NF-kB RHD; 7.58 z-score in assay [1]; 6.02 z-score in assay [2]; 4.01 z-score in the assay with GST-Co-NF-kB; 3.74 z-score in the assay with GST-Dm-Relish; 7.02 z-score with GST-Aq-NF-kB. The sequence also gave a binding signal with GST-Hu-p50 of 4.73 z-score.
Consider “CCGATTAACATCAAATTCCCATGTGATGTTAATCGGGTCTTGATTCGCTTGACGCTGCTG”, for which the binding signal in the assay with GST-Ap-NF-kB RHD was determined as 2.41 z-score; in assay [1], 4.08 z-score; in assay [2] it was 4.15 z-score; in the assay with GST-Co-NF-kB, 1.96 z-score; with GST-Dm-Relish it was 3.99 z-score; in the assay with GST-Aq-NF-kB, 2.58 z-score. In the assay with GST-Hu-p50, this sequence came in with a binding signal of 3.09 z-score.
Turning to “CCGATTAACATCAAATTTCCCGGTGATGTTAATCGGGTCTTGATTCGCTTGACGCTGCTG”, the binding signal came to 4.14 z-score with GST-Ap-NF-kB RHD; 4.99 z-score in assay [1]; 4.8 z-score in assay [2]; 6.34 z-score in the assay with GST-Co-NF-kB; 3.56 z-score with GST-Dm-Relish; 4.88 z-score in the assay with GST-Aq-NF-kB. Moreover, the binding signal in the assay with GST-Hu-p50 came to 4.39 z-score.
As to “CCGATTAACATCAAAAGTTCCCCTGATGTTAATCGGGTCTTGATTCGCTTGACGCTGCTG”, the binding signal came to 8.35 z-score with GST-Ap-NF-kB RHD; 9.74 z-score in assay [1]; 10.9 z-score in assay [2]; 9.64 z-score with GST-Co-NF-kB; 9.48 z-score with GST-Dm-Relish; 7.95 z-score with GST-Aq-NF-kB. In addition, the binding signal with GST-Hu-p50 amounted to 6.5 z-score.
As for “CCGATTAACATCAGGGGATTCACTGATGTTAATCGGGTCTTGATTCGCTTGACGCTGCTG”, the binding signal turned out to be 7.47 z-score with GST-Ap-NF-kB RHD; 7.31 z-score in assay [1]; 7.91 z-score in assay [2]; 3.35 z-score with GST-Co-NF-kB; 10.3 z-score with GST-Dm-Relish; 6.42 z-score with GST-Aq-NF-kB. Moreover, in the assay with GST-Hu-p50, the binding signal was determined as 6.59 z-score.
Take “CCGATTAACATCACCACCCCCCCTGATGTTAATCGGGTCTTGATTCGCTTGACGCTGCTG”: the binding signal with GST-Ap-NF-kB RHD is 4.06 z-score; in assay [1] it was 3.75 z-score; in assay [2], 3.44 z-score; in the assay with GST-Co-NF-kB it was 3.56 z-score; with GST-Dm-Relish, 4.58 z-score; in the assay with GST-Aq-NF-kB, 3.75 z-score. The binding signal with GST-Hu-p50 worked out at 4.06 z-score.
Take “CCGATTAACATCAGGGGAACTTATGATGTTAATCGGGTCTTGATTCGCTTGACGCTGCTG”: the binding signal was 7.4 z-score in the assay with GST-Ap-NF-kB RHD; 8.58 z-score in assay [1]; 8.41 z-score in assay [2]; 7.21 z-score in the assay with GST-Co-NF-kB; 7.11 z-score with GST-Dm-Relish; 6.48 z-score in the assay with GST-Aq-NF-kB. In the assay with GST-Hu-p50, this sequence came in with a binding signal of 5.95 z-score.
Regarding “CCGATTAACATCAAGGGGGAATATGATGTTAATCGGGTCTTGATTCGCTTGACGCTGCTG”, the binding signal with GST-Ap-NF-kB RHD is 7.61 z-score; in assay [1], 8.35 z-score; in assay [2], 9.33 z-score; with GST-Co-NF-kB, 7.86 z-score; with GST-Dm-Relish it was 4.64 z-score; with GST-Aq-NF-kB it was 6.45 z-score. For the same sequence, the binding signal in the assay with GST-Hu-p50 was determined as 6.95 z-score.
Take “CCGATTAACATCAAGAACTTCCCTGATGTTAATCGGGTCTTGATTCGCTTGACGCTGCTG”: the binding signal worked out at 3.37 z-score with GST-Ap-NF-kB RHD; 3.73 z-score in assay [1]; 3.72 z-score in assay [2]; 2.1 z-score with GST-Co-NF-kB; 2.86 z-score with GST-Dm-Relish; 4.6 z-score in the assay with GST-Aq-NF-kB. In the assay with GST-Hu-p50, the binding signal stood at 2.19 z-score.
As for “CCGATTAACATCAGGGGCAGTACTGATGTTAATCGGGTCTTGATTCGCTTGACGCTGCTG”, the binding signal with GST-Ap-NF-kB RHD was 2.61 z-score; in assay [1], 1.84 z-score; in assay [2] it was 1.28 z-score; with GST-Co-NF-kB it was 1.64 z-score; with GST-Dm-Relish, 3.44 z-score; with GST-Aq-NF-kB it was 4.35 z-score. The binding signal in the assay with GST-Hu-p50 was 2.94 z-score.
For “CCGATTAACATCAGGAACTCCCATGATGTTAATCGGGTCTTGATTCGCTTGACGCTGCTG”, the binding signal in the assay with GST-Ap-NF-kB RHD amounted to 2.86 z-score; in assay [1], 2.53 z-score; in assay [2], 1.04 z-score; with GST-Co-NF-kB, 1.08 z-score; in the assay with GST-Dm-Relish, 4.29 z-score; with GST-Aq-NF-kB, 3.71 z-score. In the assay with GST-Hu-p50, the binding signal stood at 1.95 z-score.
